# The list is not random: actives were taken first. Their share in the collection is about 5%.
# HCMV antiviral – inhibitors of human cytomegalovirus. actives 4.5% (n = 410,000). HFF cells, HCMV-luciferase reporter, 72 h; stronger effect = lower value. activity change, negative = inhibition, % at 57.5 µM; in the data active = activity change below about -60%; inconclusive = no clear call, values can overlap the other calls; inactive = above about -39%
#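 HFF cells seeded 16 h at 37C, treated with compounds, infected with luciferase-reporter HCMV at MOI 1 PFU/cell; luciferase read at 72 h post infection, normalized to buffer-only and Salinomycin controls.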
# TbPYK inhibitor – T. brucei pyruvate kinase inhibition | Q57TT1 | TbPYK enzyme, Kinase-Glo Plus ATP luminescence, 45 min | Potency, µM (titrated, usually from 76.8 µM), for the others: top-dose activity, negative = inhibition, hits mostly inhibitors | actives 0.12% (n = 410,000); also: potency is read from the fitted curve at half-maximal effect; nearly all actives have a fitted effect of over 50% in size
#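 TbPYK + substrate in 50 mM TEA pH 7.2, 100 mM KCl, 10 mM MgCl2, 0.05% BSA, 0.01% Tween-20; cpd pinned; ADP 130 uM final; 45 min RT; Kinase-Glo Plus 10 min; luminescence endpoint.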
# VACV mCherry inh – inhibitors of vaccinia virus infection (mCherry reporter signal); Vaccinia virus mCherry reporter infection, fluorescence; Potency, µM (top dose mostly 36.5 µM), without a hit: at the top dose activity change, negative = inhibition, hits mostly inhibitors; actives 0.63% (n = 310,000); AID 720579; calls by dose curve; tested in A549 cells; also: potency is read from the fitted curve at half-maximal effect; nearly all actives have a fitted effect of over 35% in size
# VACV Venus inh – inhibitors of vaccinia virus (Venus reporter). Vaccinia virus Venus reporter expression, fluorescence. Potency, µM (top dose mostly 36.5 µM), inactives show at the top dose activity change, negative = inhibition, actives largely listed as inhibitors. AID 720580. actives 0.46% (n = 330,000); calls by dose curve; tested in A549 cells; also: potency is read from the fitted curve at half-maximal effect; nearly all actives have a fitted effect of over 30% in size
# LmPK inhibitor – inhibitors of Leishmania mexicana pyruvate kinase; Potency, µM (top dose mostly 57.5 µM), for the others: at the highest dose activity change, negative = inhibition, actives largely listed as inhibitors; purified LmPK, Kinase-Glo ATP luminescence, 1 h; actives 0.37% (n = 290,000); AID 1721; also: potency is read from the fitted curve at half-maximal effect
# Target sequence (Q27686 whole entry, looked up): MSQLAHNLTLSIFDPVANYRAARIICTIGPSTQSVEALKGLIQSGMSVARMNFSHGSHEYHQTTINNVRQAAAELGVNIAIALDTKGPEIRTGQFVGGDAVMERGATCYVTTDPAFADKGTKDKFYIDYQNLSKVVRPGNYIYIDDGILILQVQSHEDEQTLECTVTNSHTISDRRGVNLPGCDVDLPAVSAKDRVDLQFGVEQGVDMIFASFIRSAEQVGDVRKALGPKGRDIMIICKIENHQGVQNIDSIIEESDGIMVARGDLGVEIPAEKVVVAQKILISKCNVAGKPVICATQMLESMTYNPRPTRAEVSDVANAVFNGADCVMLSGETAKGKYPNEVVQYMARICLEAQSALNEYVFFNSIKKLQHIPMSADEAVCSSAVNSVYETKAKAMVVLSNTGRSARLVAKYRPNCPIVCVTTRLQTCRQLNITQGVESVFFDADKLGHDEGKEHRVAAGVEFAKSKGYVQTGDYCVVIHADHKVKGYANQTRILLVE
#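 In 50 mM imidazole pH 7.2 with 7 mM MgCl2, LmPK (0.1 nM) turned over PEP (0.5 mM) and ADP (0.1 mM) for 1 h at room temperature. Luciferase read-out of ATP.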
# * = called active by the depositor; i = inactive; ? = inconclusive; nt = not tested or not shown. Unless noted, calls follow the shape of the dose curve; as a rule, active = well fitted curve in the direction sought with a large enough effect; inconclusive = small, poorly fitted or top-dose-only effect, or another doubt; inactive = no such curve, though single readings can be large; an effect the other way counts as inactive or inconclusive. % is scaled to controls: 0 for no effect and ±100 for the full control effect.
SMILES,HCMV antiviral,TbPYK inhibitor,VACV mCherry inh,VACV Venus inh,LmPK inhibitor
CC(C)(O)C#Cc1ccc(C(=O)N2CCN(c3ccccc3)CC2)cc1,-18,3%,nt,nt,1%
CC(Oc1ccccc1)C(=O)NNC(=O)c1ccccn1 (stereo unspecified),?,9%,?,?,4%
Cc1cccc(-n2nnnc2SCn2nnc3ccccc3c2=O)c1,-35,-2%,nt,nt,1%
O=C(O)c1cc(C2CC2)nn1-c1ccccc1,4,-2%,nt,nt,2%
O=[N+]([O-])c1cccc(S(=O)(=O)Nc2nc3ccccc3nc2Nc2cccc(S(=O)(=O)N3CCCCC3)c2)c1,-100*,1%,nt,nt,2%
N#C/C(=C(/O)c1cccc(F)c1)c1nc2ccccc2s1,-70*,-6%,nt,nt,-1%
Nc1cc(-c2ccc(Br)cc2)nn1Cc1ccccc1,-77*,5%,?,-21%,9%
O=C1c2ccccc2S(=O)(=O)N1Cc1nc2ccccc2s1,-73*,1%,-13%,-4%,0%
OCCC1CN(Cc2cnc(-c3ccccc3)s2)CCN1C1CCCC1 (stereo unspecified),-66*,0%,i,-17%,-7%
COC(=O)CNC(c1ccccc1Cl)c1cc(Br)ccc1NS(=O)(=O)c1ccc(C)cc1 (stereo unspecified),-70*,12%,-9%,-19%,4%
O=C(c1ccoc1)N1CCN(c2cc(-c3cccc(F)c3)nc3cc(-c4cccc(Cl)c4)nn23)CC1,-82*,6%,?,?,nt
CC1CN(C(=O)CCC(=O)N2CCN(c3ccccn3)CC2)c2ccccc2O1 (stereo unspecified),16,-3%,-13%,2%,-1%
COc1ccc(N(Cc2cccs2)C(=O)c2ccc(OC)c(Cl)c2)cc1,-91*,3%,-15%,-13%,nt
CCN(C)c1cc2c(c3c1ccn3C)C1CCC2C1 (stereo unspecified),-1,-8%,0%,4%,nt
CCOC(=O)N1CCN(S(=O)(=O)c2ccc(C(=O)Nc3sc4c(c3C(N)=O)CC(C)(C)NC4(C)C)cc2)CC1,-11,-4%,nt,nt,4%
c1ccc(OCCSc2nc3ccccc3[nH]2)cc1,4,-4%,nt,-29%,3%
CCC(=O)NC(c1cccs1)c1cc(Cl)c2cccnc2c1O (stereo unspecified),?,-7%,?,?,-1%
CC(=O)c1cccc(-c2ccc3c(=O)[nH]c(Nc4ccccc4)cc3c2)c1,-32,-2%,-21%,?,nt
COc1ccccc1NC(=O)CN1C(=O)C(c2ccc(F)cc2)=NC1(C)C,-9,0%,-15%,-14%,nt
CC(C)S(=O)(=O)c1csc(NC(=O)Nc2cccc([N+](=O)[O-])c2)c1Cl,6,1%,nt,nt,1%
CCN(CC)CCNC(=O)c1ccc2c(c1)N(Cc1ccccc1)C(=O)c1ccccc1S2=O (stereo unspecified),-70*,3%,-16%,-9%,nt
c1ccc2c(c1)[IH]c1ccccc1-2,-100*,2%,?,11µM*,nt
CC(N)c1csc(NC(=O)Nc2cccc(C(F)(F)F)c2)n1 (stereo unspecified),-68*,1%,11%,-24%,nt
C#Cc1ccc([C@H]2C=C(C(=O)OCC=C)O[C@@H](OCCCCO)C2)cc1,-67*,-3%,0%,-9%,nt
Cc1cc(Nc2cccc(Cl)c2)nc2ccc(NC(=O)c3cncc(Br)c3)cc12,-100*,-2%,-3%,-23%,nt
CCc1ccc(NC(=O)C(=O)NCCc2sc3nc(-c4ccc(OC)cc4)nn3c2C)cc1,-64*,1%,i,-8%,nt
CCN1CCN(c2ccc(S(=O)(=O)N3CCOCC3)cc2NC(=O)c2ccccc2OC(F)F)CC1,nt,2%,?,-12%,nt
S=C(NCCc1ccccc1)Nc1ccc(Br)cn1,-102*,5%,i,-14%,4%
Cc1ccc(S(=O)(=O)N2CCOCC2)cc1C(=O)OCC(=O)NCCc1ccc(F)cc1,2,-1%,nt,nt,nt
NC(=O)NC(=O)CSc1nc2sc(-c3ccccc3)cc2c(=O)n1-c1ccccc1,-70*,3%,i,-16%,4%

# Screening results as filed in PubChem BioAssay.
